Source: PubChem BioAssay AID1159580 (chemical genetic matrix, 2015)
The whole screen tested about 5,500 compounds, of which about 2,000 (36%) were called active. Another 18% or so got no clear call; they are omitted. Rule as the data show it: active = normalized growth mostly below about 0.91 (no sharp cut-off); inconclusive = no clear call, values can overlap the other calls; inactive = mostly above about 0.92. Some of the results follow.

Assay: chemical genetic growth profiling, strain panel (AID 1159580);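 also: tested at 20 µM; growth read once vehicle control cultures reached saturation at 30 °C; 1 = growth at the plate median or of vehicle wells; lower values mean less growth of the strain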
Conditions: growth OD
[1] = S. cerevisiae deletion strains, locus YAL013W, strain DEP1, hits give low values
[2] = S. cerevisiae deletion strains, locus YDR150W, strain NUM1, hits give low values
[3] = S. cerevisiae deletion strains, locus YJR075W, strain HOC1, hits give low values
[4] = S. cerevisiae deletion strains, locus YMR263W, strain SAP30, hits give low values
[5] = S. cerevisiae deletion strains, locus YNL153C, strain GIM3, hits give low values
[6] = S. cerevisiae deletion strains, locus YPL241C, strain CIN2, hits give low values

Measured: normalized growth

CC1Cc2cc3c(cc2C(c2ccc(N)cc2)=NN1)OCO3 (centres undefined)
inactive: [1] 0.958 | S. cerevisiae deletion strains, locus YAL040C, strain CLN3, hits give low values 0.946 | S. cerevisiae deletion strains, locus YCL061C, strain MRC1 (second series), hits give low values 0.991 | [2] 0.995 | S. cerevisiae deletion strains, locus YDR363W, strain ESC2, hits give low values 0.989 | S. cerevisiae deletion strains, locus YER002W, strain NOP16, hits give low values 0.991 | [3] 0.97 | [4] 0.982 | [5] 0.979 | S. cerevisiae deletion strains, locus YNL175C, strain NOP13, hits give low values 0.996 | S. cerevisiae deletion strains, locus YNL197C, strain WHI3, hits give low values 0.999 | S. cerevisiae deletion strains, locus YNL224C, strain SQS1, hits give low values 0.996 | [6] 0.986

CCCSP(=O)(OCC)SCCC
inactive: [1] 1.01 | S. cerevisiae deletion strains, locus YBR021W, strain FUR4, hits give low values 1 | S. cerevisiae deletion strains, locus YBR229C, strain ROT2, hits give low values 1.02 | S. cerevisiae deletion strains, locus YCL029C, strain bik1, hits give low values 0.988 | S. cerevisiae deletion strains, locus YDL035C, strain GPR1, hits give low values 1.02 | S. cerevisiae deletion strains, locus YDL074C, strain BRE1, hits give low values 1.07 | S. cerevisiae deletion strains, locus YDL101C, strain DUN1, hits give low values 1.02 | S. cerevisiae deletion strains, locus YDL134C, strain PPH21, hits give low values 1.02 | S. cerevisiae deletion strains, locus YDL185W, strain tfp1, hits give low values 0.984 | S. cerevisiae deletion strains, locus YDL192W, strain arf1, hits give low values 0.988 | S. cerevisiae deletion strains, locus YDR101C, strain arx1, hits give low values 0.99 | [2] 1.02 | S. cerevisiae deletion strains, locus YDR162C, strain NBP2, hits give low values 1.02 | S. cerevisiae deletion strains, locus YDR318W, strain mcm21, hits give low values 0.995 | S. cerevisiae deletion strains, locus YDR388W, hits give low values 0.995 | S. cerevisiae deletion strains, locus YDR502C, strain sam2, hits give low values 0.996 | S. cerevisiae deletion strains, locus YEL061C, strain CIN8, hits give low values 1.02 | S. cerevisiae deletion strains, locus YER110C, hits give low values 0.983 | S. cerevisiae deletion strains, locus YER155C, strain BEM2, hits give low values 1.03 | S. cerevisiae deletion strains, locus YER167W, strain BCK2, hits give low values 0.994 | S. cerevisiae deletion strains, locus YGL078C, strain dbp3, hits give low values 0.964 | S. cerevisiae deletion strains, locus YGL086W, strain mad1, hits give low values 0.994 | S. cerevisiae deletion strains, locus YGL248W, strain PDE1, hits give low values 1.03 | S. cerevisiae deletion strains, locus YGR078C, strain PAC10, hits give low values 1.02 | S. cerevisiae deletion strains, locus YGR135W, strain pre9, hits give low values 0.98 | S. cerevisiae deletion strains, locus YGR229C, strain SMI1, hits give low values 1.03 | S. cerevisiae deletion strains, locus YGR252W, strain gcn5, hits give low values 0.927 | S. cerevisiae deletion strains, locus YHR030C, strain SLT2, hits give low values 1.02 | S. cerevisiae deletion strains, locus YHR079C, strain IRE1 (second series), hits give low values 0.982 | S. cerevisiae deletion strains, locus YHR094C, strain hxt1, hits give low values 0.978 | S. cerevisiae deletion strains, locus YHR129C, strain ARP1, hits give low values 1.02 | S. cerevisiae deletion strains, locus YHR200W, strain rpn10, hits give low values 0.982 | S. cerevisiae deletion strains, locus YIL066C, strain RNR3, hits give low values 1.03 | S. cerevisiae deletion strains, locus YIL073C, strain SPO22, hits give low values 0.996 | S. cerevisiae deletion strains, locus YIL125W, strain kgd1, hits give low values 0.987 | S. cerevisiae deletion strains, locus YIR030C, strain dcg1, hits give low values 0.976 | S. cerevisiae deletion strains, locus YJL095W, strain BCK1, hits give low values 1.04 | S. cerevisiae deletion strains, locus YJL134W, strain LCB3, hits give low values 1.01 | S. cerevisiae deletion strains, locus YJL168C, strain set2, hits give low values 0.981 | S. cerevisiae deletion strains, locus YJL187C, strain SWE1 (second series), hits give low values 1.01 | S. cerevisiae deletion strains, locus YJR043C, strain POL32, hits give low values 1.02 | [3] 1.03 | S. cerevisiae deletion strains, locus YKL009W, strain mrt4, hits give low values 1.01 | S. cerevisiae deletion strains, locus YKL068W, hits give low values 0.996 | S. cerevisiae deletion strains, locus YKL085W, strain MDH1 (second series), hits give low values 0.99 | S. cerevisiae deletion strains, locus YKL085W, strain MDH1, hits give low values 0.99 | S. cerevisiae deletion strains, locus YKL190W, strain CNB1, hits give low values 1 | S. cerevisiae deletion strains, locus YKR001C, strain vps1, hits give low values 0.982 | S. cerevisiae deletion strains, locus YLR039C, strain RIC1, hits give low values 1.02 | S. cerevisiae deletion strains, locus YLR058C, strain SHM2, hits give low values 1.01 | S. cerevisiae deletion strains, locus YLR102C, strain apc9, hits give low values 0.977 | S. cerevisiae deletion strains, locus YLR262C, strain YPT6, hits give low values 1.02 | S. cerevisiae deletion strains, locus YLR268W, strain sec22, hits give low values 0.994 | S. cerevisiae deletion strains, locus YLR330W, strain CHS5, hits give low values 1.02 | S. cerevisiae deletion strains, locus YLR342W, strain FKS1 (second series), hits give low values 0.995 | S. cerevisiae deletion strains, locus YLR371W, strain rom2, hits give low values 0.981 | S. cerevisiae deletion strains, locus YLR418C, strain cdc73, hits give low values 0.999 | S. cerevisiae deletion strains, locus YML016C, strain PPZ1, hits give low values 1.02 | S. cerevisiae deletion strains, locus YML032C, strain rad52, hits give low values 0.983 | S. cerevisiae deletion strains, locus YML124C, strain tub3, hits give low values 0.989 | S. cerevisiae deletion strains, locus YMR078C, strain ctf18, hits give low values 0.983 | S. cerevisiae deletion strains, locus YMR223W, strain ubp8, hits give low values 0.974 | [4] 1.03 | S. cerevisiae deletion strains, locus YMR307W, strain GAS1, hits give low values 1.01 | S. cerevisiae deletion strains, locus YNL067W, strain RPL9B, hits give low values 1.02 | S. cerevisiae deletion strains, locus YNL128W, strain TEP1, hits give low values 1.03 | [5] 1.02 | S. cerevisiae deletion strains, locus YNL233W, strain BNI4, hits give low values 1.01 | S. cerevisiae deletion strains, locus YNL250W, strain rad50, hits give low values 0.984 | S. cerevisiae deletion strains, locus YNL271C, strain bni1, hits give low values 0.974 | S. cerevisiae deletion strains, locus YNL298W, strain CLA4, hits give low values 0.977 | S. cerevisiae deletion strains, locus YNL307C, strain MCK1, hits give low values 0.979 | S. cerevisiae deletion strains, locus YNL322C, strain KRE1, hits give low values 1.01 | S. cerevisiae deletion strains, locus YNR052C, strain pop2, hits give low values 0.971 | S. cerevisiae deletion strains, locus YOL006C, strain TOP1, hits give low values 1.05 | S. cerevisiae deletion strains, locus YOL012C, strain htz1 0.903 | S. cerevisiae deletion strains, locus YOL147C, strain pex11, hits give low values 0.991 | S. cerevisiae deletion strains, locus YOR061W, strain CKA2, hits give low values 1.01 | S. cerevisiae deletion strains, locus YOR069W, strain VPS5, hits give low values 1.01 | S. cerevisiae deletion strains, locus YOR136W, strain idh2, hits give low values 0.998 | S. cerevisiae deletion strains, locus YOR144C, strain elg1, hits give low values 0.999 | S. cerevisiae deletion strains, locus YOR184W, strain ser1, hits give low values 0.975 | S. cerevisiae deletion strains, locus YOR316C, strain cot1, hits give low values 0.99 | S. cerevisiae deletion strains, locus YPL055C, strain LGE1, hits give low values 1.03 | [6] 1.01 | S. cerevisiae deletion strains, locus YPR119W, strain clb2, hits give low values 0.985 | S. cerevisiae deletion strains, locus YPR141C, strain kar3, hits give low values 0.987 | S. cerevisiae deletion strains, locus YPR163C, strain tif3, hits give low values 0.986 | S. cerevisiae deletion strains, locus YPR167C, strain met16, hits give low values 0.985 | S. cerevisiae deletion strains, strain wtn01, hits give low values 0.987 | S. cerevisiae strains, strain wild type, hits give low values 1.02
